# Experimental data published in PubChem BioAssay (Tox21).
# Where “and” joins values, the source holds several entries; their conditions need not be identical. Equal values may be shown once. Values without a mark were called inactive. Results filed as inconclusive are left out. Entries that show only a call come without a potency. Calls of active or inactive are those of the source. Unless noted, calls come from the whole dose curve; as a rule, active = well fitted curve in the direction sought with a large enough effect in the repeat runs; inconclusive = weak or mixed curves; inactive = no such curve, though single readings can be large; an effect the other way counts as inactive or inconclusive.
# Key:
# [1] = qHTS assay to identify small molecule antagonists of the estrogen related receptor (ERR) signaling pathway from Tox21 library - cell viability counter screen (AID 1224834); note: nearly all actives have a fitted effect of over 30% in size; note: potency is the fitted concentration of half-maximal effect
# Method in brief: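 ERR reporter cells were plated 6 h before compound addition, then exposed to test compounds in DMSO for 17.5 h at 37 C. Viability was read as CellTiter-Fluor fluorescence after a 30-minute incubation at 37 C.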
# [2] = molecular target: Luciferin 4-monooxygenase (Photinus pyralis) (UniProt P08659); assay: qHTS assay to identify small molecule inhibitors of firefly luciferase (AID 1224835); note: nearly all actives have a fitted effect of over 25% in size; note: potency is the fitted concentration of half-maximal effect
# Method in brief: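 Quantitative HTS format; KM concentrations of both substrates. Purified P. pyralis FLuc activity quantified from luminescence images.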
# [3] = qHTS assay to identify small molecule agonists of the constitutive androstane receptor (CAR) signaling pathway - cell viability counter screen (AID 1224836); note: nearly all actives have a fitted effect of over 45% in size; note: potency is the fitted concentration of half-maximal effect
# Method in brief: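 Counter screen multiplexed with the CAR reporter readout: HepG2 cells co-transfected with hCAR and the CYP2B6-2.2kb construct receive a 15-concentration compound series and 0.75 uM PK11195 (final), then CellTiter-Fluor fluorescence is read after 23 h.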
# [4] = qHTS assay to identify small molecule antagonists of the constitutive androstane receptor (CAR) signaling pathway - cell viability counter screen (AID 1224837); note: nearly all actives have a fitted effect of over 45% in size; note: potency is the fitted concentration of half-maximal effect
# Method in brief: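 HepG2 cells stably expressing hCAR and a CYP2B6-2.2kb reporter were plated and pre-incubated 4 hr at 37 C/5% CO2, then given compounds at 15 concentrations plus 50 nM CITCO (final). After 23 hr, viability was read by CellTiter-Fluor fluorescence.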
# [5] = molecular target: Nuclear receptor subfamily 1 group I member 3 (Homo sapiens) (UniProt Q14994); assay: qHTS assay to identify small molecule antagonists of the constitutive androstane receptor (CAR) signaling pathway (AID 1224838); note: nearly all actives have a fitted effect of over 40% in size; note: potency is the fitted concentration of half-maximal effect
# Method in brief: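 HepG2 cells stably co-transfected with hCAR and a CYP2B6-2.2kb luciferase reporter were seeded 4 h before compound addition at 15 concentrations. Cells were stimulated with 50 nM CITCO (final) for 24 h at 37 C; luciferase luminescence was then read.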
# [6] = molecular target: Nuclear receptor subfamily 1 group I member 3 (Homo sapiens) (UniProt Q14994); assay: qHTS assay to identify small molecule agonists of the constitutive androstane receptor (CAR) signaling pathway (AID 1224839); note: nearly all actives have a fitted effect of over 15% in size
# Method in brief: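 A 15-concentration quantitative screen uses HepG2 cells co-transfected stably with human CAR and CYP2B6-2.2kb reporter. Treatment lasts 24 h with 0.75 uM PK11195 final present; ONE-Glo luminescence is the signal.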
# [7] = qHTS assay to identify small molecule antagonists of the estrogen related receptor signaling pathway with the pleiotropic PPARgamma coactivator (PGC) from Tox21 10K library - cell viability counter screen (AID 1224840; active = well fitted cell-killing curve with a large enough effect in the repeat runs, not every such curve was filed as active; note: nearly all actives have a fitted effect of over 40% in size; note: potency is the fitted concentration of half-maximal effect)
# Method in brief: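 PGC/ERR cells were seeded at 2,000 cells/well and left 6 hours at 37 C/5% CO2 before pin-tool addition of compounds in DMSO. After 17.5 hours at 37 C, CellTiter-Fluor was added and fluorescence read 30 minutes later.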
# [8] = qHTS assay to identify small molecule antagonists of the estrogen related receptor signaling pathway with the pleiotropic PPARgamma coactivator (PGC) from Tox21 10K library (AID 1224841; call rule not given here; note: actives are mostly falling curves and most rising ones were filed inactive; nearly all actives have a fitted effect of over 50% in size; note: potency is the fitted concentration of half-maximal effect)
# Method in brief: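 PGC/ERR reporter cells were seeded at 2,000 cells/well and held 6 hours at 37 C/5% CO2 before pin-tool addition of compounds in DMSO. After 18 hours at 37 C, One-Glo was added and luminescence read after 30 minutes at room temperature.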
# [9] = qHTS assay to identify small molecule agonists of the estrogen related receptor signaling pathway with the pleiotropic PPARgamma coactivator (PGC) from Tox21 10K library (AID 1224842); note: nearly all actives have a fitted effect of over 15% in size
# Method in brief: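 PGC/ERR reporter cells (NTP line) were seeded 2,000 per well, rested 6 h at 37 C/5% CO2, then pin-dosed with compounds in DMSO for 18 h at 37 C; luciferase read by One-Glo luminescence after 30 min at room temperature.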
# [10] = molecular target: Thyrotropin receptor (Homo sapiens) (UniProt P16473); assay: qHTS assay to identify small molecule agonists of the thyroid stimulating hormone receptor (TSHR) signaling pathway (AID 1224843; calls by dose curve; note: nearly all actives have a fitted effect of over 45% in size; note: potency is the fitted concentration of half-maximal effect)
# Method in brief: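 Cell line HEK293 with TSHR; density 800/well. Exposure 30 min RT. Readout HTRF cAMP (cAMP-d2/anti-cAMP-cryptate), 1 h RT before reading.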
# [11] = qHTS assay to identify small molecule agonists of the hypoxia (HIF-1) signaling pathway - cell viability counter screen (AID 1224844; calls by dose curve; note: nearly all actives have a fitted effect of over 50% in size; note: potency is the fitted concentration of half-maximal effect)
# Method in brief: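 HRE-bla ME-180 cells in medium with 0.5% dialyzed FBS were preincubated 5 hrs at 37C, exposed to compounds for 17 hrs, then viability was read as CellTiter-Glo luminescence after 30 min at room temperature, in the reporter wells.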
# [12] = qHTS assay to identify small molecule antagonists of the estrogen related receptor (ERR) signaling pathway from Tox21 library (AID 1224848); note: nearly all actives have a fitted effect of over 50% in size; note: potency is the fitted concentration of half-maximal effect
# Method in brief: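 Screening used an ERR reporter line supplied by NTP, exposed for 18 h at 37 C to library compounds delivered in DMSO. Signal was luciferase luminescence developed with ONE-Glo at room temperature for 30 min.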
# [13] = qHTS assay to identify small molecule agonists of the estrogen related receptor (ERR) signaling pathway from Tox21 library (AID 1224849; calls by dose curve; note: nearly all actives have a fitted effect of over 15% in size); details: ERR reporter cell line, ONE-Glo luciferase, 18 h; at 92.4 µM (top of the series) unless noted
# Method in brief: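 ERR reporter cell line (NTP) seeded, rested 6 h at 37 C/5% CO2, then pinned with Tox21 compounds in DMSO. After 18 h at 37 C, ONE-Glo luciferase luminescence was read following 30 min at room temperature.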
# [14] = qHTS RealTime-Glo MT Cell Viability Assay in HEK293 cells - 32 hour (AID 1224868); note: nearly all actives have a fitted effect of over 50% in size; note: potency is the fitted concentration of half-maximal effect
# Method in brief: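 Viability tracked continuously by luminescence as live cells reduce a prosubstrate for NanoLuc; HEK293 cells preincubated 5 h, compound-treated at 37 C, and read at 0, 8, 16, 24, 32 and 40 h.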
# [15] = A CellTox Green Cytotoxicity Assay to monitor cytotoxicity in HEK293 cells - 0 hour (AID 1224869); note: nearly all actives have a fitted effect of over 50% in size
# Method in brief: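 HEK293 cells premixed with CellTox Green dye were seeded at 600 cells/well and left 5 h at 37 C/5% CO2 before pin transfer of 23 nL compound in DMSO. Fluorescence from dye bound to dead-cell DNA was read during 40 h treatment.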
# [16] = qHTS RealTime-Glo MT Cell Viability Assay in HepG2 cells - 40 hour (AID 1224870); note: nearly all actives have a fitted effect of over 50% in size; note: potency is the fitted concentration of half-maximal effect
# Method in brief: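 HepG2 cells mixed with RealTime-Glo MT reagents (NanoLuc plus cell-permeant prosubstrate) were seeded at 600 cells/well, incubated 5 h at 37 C/5% CO2, then pinned with compounds in DMSO; nonlytic luminescence tracked viability during 40 h treatment.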
# [17] = qHTS assay to identify small molecule agonists of H2AX - cell viability counter screen (AID 1224847; calls by dose curve; note: nearly all actives have a fitted effect of over 30% in size; note: potency is the fitted concentration of half-maximal effect)
# Method in brief: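 We seed wild-type CHO-K1 cells overnight, treat them for 3 hr at 37C with compounds in 15-concentration series, and quantify remaining viability by CellTiter-Glo luminescence.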
# [18] = qHTS RealTime-Glo MT Cell Viability Assay in HepG2 cells - 24 hour (AID 1224867); note: nearly all actives have a fitted effect of over 50% in size; note: potency is the fitted concentration of half-maximal effect
# Method in brief: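 Viability was tracked continuously by NanoLuc luminescence from prosubstrate reduced by living HepG2 cells, at successive time points over 40 h of compound exposure. Cells with reagent were preincubated 5 h at 37 °C before compound addition.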
# [19] = qHTS assay to identify small molecule agonists of H2AX (AID 1224845; active = well fitted activation curve with a large enough effect in the signal ratio in the repeat runs, not every such curve was filed as active; the % refers to the signal ratio)
# Method in brief: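 Wild-type CHO-K1 cells plated overnight, then exposed 3 hr at 37C to compounds at 15 concentrations (0.76% DMSO). Lysed, then HTRF anti-pH2AX(S139)-cryptate/anti-H2AX-d2 detection after 24 hr at room temperature; emissions 665 and 620 nm.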
# [20] = qHTS assay to identify small molecule agonists of the hypoxia (HIF-1) signaling pathway (AID 1224846; active = well fitted activation curve with a large enough effect in the signal ratio in the repeat runs, not every such curve was filed as active; the % refers to the signal ratio)
# Method in brief: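 HRE-bla ME-180 cells (beta-lactamase reporter under hypoxia response element) were plated at 2,000 cells/well in medium with 0.5% dialyzed FBS, rested 5 hrs, then given compounds in DMSO for 17 hrs at 37C, 5% CO2. Reporter induction was read with CCF4-AM FRET substrate.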
# Sequence of Nuclear receptor subfamily 1 group I member 3 (Homo sapiens) (Q14994 whole entry, looked up): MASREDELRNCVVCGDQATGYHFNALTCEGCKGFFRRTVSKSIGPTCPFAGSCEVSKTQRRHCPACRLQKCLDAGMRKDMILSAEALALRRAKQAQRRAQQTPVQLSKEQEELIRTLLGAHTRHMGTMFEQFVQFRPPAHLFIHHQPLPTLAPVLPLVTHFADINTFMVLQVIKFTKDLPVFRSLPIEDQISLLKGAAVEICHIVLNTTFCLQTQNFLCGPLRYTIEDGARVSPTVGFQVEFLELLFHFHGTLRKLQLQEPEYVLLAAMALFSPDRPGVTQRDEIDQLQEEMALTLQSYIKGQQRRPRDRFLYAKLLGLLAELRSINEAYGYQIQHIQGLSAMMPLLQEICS
# Sequence of Luciferin 4-monooxygenase (Photinus pyralis) (P08659 whole entry, looked up): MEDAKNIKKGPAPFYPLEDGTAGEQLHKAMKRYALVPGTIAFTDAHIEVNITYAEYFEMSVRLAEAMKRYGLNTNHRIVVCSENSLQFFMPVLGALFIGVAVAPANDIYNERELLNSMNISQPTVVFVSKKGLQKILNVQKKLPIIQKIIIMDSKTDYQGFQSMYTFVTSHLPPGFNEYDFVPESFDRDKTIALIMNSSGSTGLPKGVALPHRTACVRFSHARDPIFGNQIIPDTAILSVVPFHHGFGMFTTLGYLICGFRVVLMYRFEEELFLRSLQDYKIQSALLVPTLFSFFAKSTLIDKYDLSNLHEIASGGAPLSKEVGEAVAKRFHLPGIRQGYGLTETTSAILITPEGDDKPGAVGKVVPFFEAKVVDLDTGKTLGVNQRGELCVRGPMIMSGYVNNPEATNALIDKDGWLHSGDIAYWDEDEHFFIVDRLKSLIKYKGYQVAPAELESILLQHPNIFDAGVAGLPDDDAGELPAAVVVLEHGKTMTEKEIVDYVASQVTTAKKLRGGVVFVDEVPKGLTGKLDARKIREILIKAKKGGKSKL
# Sequence of Thyrotropin receptor (Homo sapiens) (P16473 whole entry, looked up): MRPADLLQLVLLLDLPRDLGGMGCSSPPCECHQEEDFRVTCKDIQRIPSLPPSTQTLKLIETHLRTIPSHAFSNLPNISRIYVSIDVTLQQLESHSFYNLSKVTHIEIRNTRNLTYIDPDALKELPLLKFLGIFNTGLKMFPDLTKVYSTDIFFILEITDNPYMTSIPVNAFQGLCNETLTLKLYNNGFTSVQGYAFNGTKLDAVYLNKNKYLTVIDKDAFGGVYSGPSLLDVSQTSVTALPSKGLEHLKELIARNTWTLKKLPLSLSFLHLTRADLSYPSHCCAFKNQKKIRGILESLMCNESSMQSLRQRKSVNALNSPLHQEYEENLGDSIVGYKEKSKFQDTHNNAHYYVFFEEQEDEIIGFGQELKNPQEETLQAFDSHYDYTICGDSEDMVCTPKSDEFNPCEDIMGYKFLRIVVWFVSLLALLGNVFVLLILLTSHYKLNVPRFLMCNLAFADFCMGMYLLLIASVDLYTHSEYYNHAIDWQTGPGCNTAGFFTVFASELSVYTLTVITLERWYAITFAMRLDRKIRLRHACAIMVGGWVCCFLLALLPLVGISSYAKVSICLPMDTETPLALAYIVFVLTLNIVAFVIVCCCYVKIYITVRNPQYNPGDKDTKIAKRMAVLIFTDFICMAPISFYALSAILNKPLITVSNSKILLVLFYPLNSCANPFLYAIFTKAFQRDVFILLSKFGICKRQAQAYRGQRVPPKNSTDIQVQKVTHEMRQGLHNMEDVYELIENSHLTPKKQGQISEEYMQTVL
SMILES,Potency [1],Potency [2],Potency [3],Potency [4],Potency [5],Potency [6],Potency [7],Potency [8],Potency [9],Potency [10],Potency [11],Potency [12],"activity change, positive = activation [13]",Potency [14],Potency [15],Potency [16],Potency [17],Potency [18],Potency [19],Potency [20]
N#CC(C#N)=NNc1cccc(Cl)c1,9.69 µM (active),35.6 µM (active),6.11 µM (active),6.86 µM (active),2.43 µM (active),inactive,7.7 µM (active),969 nM (active),inactive,inactive,3.09 µM (active),0.77 µM (active),-57.7%,4.9 µM (active),inactive,19.5 µM (active),,,,
CC(Cc1ccc(O)cc1)NCC(O)c1cc(O)cc(O)c1 (stereo not given),inactive,inactive,inactive,inactive,inactive,inactive,inactive,,,0.841 µM (active),inactive,,,inactive,inactive,inactive,inactive,inactive,,
CC(C)N(C(=O)CCl)c1ccccc1,21.7 µM (active),inactive,68.6 µM (active) and 61.1 µM (active),54.5 µM (active) and 48.6 µM (active),54.5 µM (active) and 38.6 µM (active),inactive,30.6 µM (active),9.69 µM (active) and 6.11 µM (active),,inactive,,15.4 µM (active) and 13.7 µM (active),-77.7% and -74.7%,,inactive,,,,,
CCC(OC(C)=O)C(CC(C)NC)(c1ccccc1)c1ccccc1 (stereo not given),69.2 µM (active),inactive,69.2 µM (active),69.2 µM (active),69.2 µM (active),inactive,69.2 µM (active),inactive,inactive,inactive,,69.2 µM (active),-58.4%,55.4 µM (active),inactive,62.2 µM (active),128 µM (active),62.2 µM (active),inactive,inactive
BrCCCBr,inactive,inactive,inactive,inactive,inactive,inactive,inactive,,,inactive,inactive,,,inactive,inactive,inactive,inactive,inactive,inactive,inactive
C=CC(=O)[O][Sn]([CH2]CCC)([CH2]CCC)[CH2]CCC,3.06 µM (active),35.6 µM (active),1.22 µM (active),1.93 µM (active),0.486 µM (active),inactive,1.72 µM (active),13700 nM (active),,,0.977 µM (active),1.37 µM (active),-66.8%,0.389 µM (active),inactive,0.389 µM (active),1.42 µM (active),0.436 µM (active),,
O=c1[nH]c2cc(Cl)ccc2n1C1CCNCC1,inactive,inactive,inactive,inactive,inactive,inactive,inactive,inactive,,inactive,inactive,inactive,0.0547% [at 42.5 µM],inactive,inactive,inactive,inactive,inactive,,
